Laboratory results from PubChem BioAssay (Tox21).
Several values for one entry are separate records, joined by “and”; a condition that tells them apart may be missing. Equal entries are not always repeated. Inconclusive results are not listed. Where a call stands in place of a potency, no number is given. Some compounds were tested as several samples or in several runs, with calls that do not always agree. Activity calls are given as the source filed them. Unless noted, calls follow the shape of the dose curve; as a rule, active = well fitted curve in the direction sought with a large enough effect in the repeat runs; inconclusive = weak or mixed curves; inactive = no such curve, though single readings can be large; an effect the other way counts as inactive or inconclusive.

What was measured:
[1] = qHTS assay to identify small molecule agonists of the RXR signaling pathway - cell viability counter screen (AID 1159529); details: RXR-alpha-bla HEK293T viability, CellTiter-Glo, 16 h; series mostly up to 76.8 µM; also: nearly all actives have a fitted effect of over 50% in size; also: potency is read from the fitted curve at half-maximal effect
Method in brief: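 Same-well viability check after the LiveBLAzer FRET read: CellTiter-Glo added, luminescence measured after 30 min at room temperature. Reporter HEK 293T cells had been treated with compounds for 16 hr following a 5 hr preincubation.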

[2] = qHTS assay to identify small molecule antagonists of the retinoic acid receptor (RAR) signaling pathway (AID 1159552; also: nearly all actives have a fitted effect of over 50% in size; also: potency is read from the fitted curve at half-maximal effect); details: C3RL4 RARE luciferase reporter, retinol-stimulated, 6 h; series mostly up to 92.4 µM
Method in brief: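 Readout: luciferase luminescence, 30 min post-reagent at RT. Setup: C3RL4 RARE reporter cells, compounds plus retinol 1 uM final, 6 hr incubation at 37 C and 5% CO2.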

[3] = qHTS assay to identify small molecule antagonists of the estrogen related receptor (ERR) signaling pathway from Tox21 library - cell viability counter screen (AID 1224834); details: ERR reporter cells viability, CellTiter-Fluor, 17.5 h; series mostly up to 92.4 µM; also: nearly all actives have a fitted effect of over 30% in size; also: potency is read from the fitted curve at half-maximal effect
Method in brief: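 ERR cells, 2,000/well; 6 h settle at 37 C/5% CO2; pin-tool compound transfer in DMSO; 17.5 h at 37 C; CellTiter-Fluor, 30 min; fluorescence intensity.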

[4] = molecular target: Luciferin 4-monooxygenase (Photinus pyralis) (UniProt P08659); experiment: qHTS assay to identify small molecule inhibitors of firefly luciferase (AID 1224835); also: nearly all actives have a fitted effect of over 25% in size; also: potency is read from the fitted curve at half-maximal effect; details: purified P. pyralis luciferase, luminescence inhibition; series mostly up to 115 µM
Sequence of Luciferin 4-monooxygenase (Photinus pyralis) (P08659 whole entry, looked up): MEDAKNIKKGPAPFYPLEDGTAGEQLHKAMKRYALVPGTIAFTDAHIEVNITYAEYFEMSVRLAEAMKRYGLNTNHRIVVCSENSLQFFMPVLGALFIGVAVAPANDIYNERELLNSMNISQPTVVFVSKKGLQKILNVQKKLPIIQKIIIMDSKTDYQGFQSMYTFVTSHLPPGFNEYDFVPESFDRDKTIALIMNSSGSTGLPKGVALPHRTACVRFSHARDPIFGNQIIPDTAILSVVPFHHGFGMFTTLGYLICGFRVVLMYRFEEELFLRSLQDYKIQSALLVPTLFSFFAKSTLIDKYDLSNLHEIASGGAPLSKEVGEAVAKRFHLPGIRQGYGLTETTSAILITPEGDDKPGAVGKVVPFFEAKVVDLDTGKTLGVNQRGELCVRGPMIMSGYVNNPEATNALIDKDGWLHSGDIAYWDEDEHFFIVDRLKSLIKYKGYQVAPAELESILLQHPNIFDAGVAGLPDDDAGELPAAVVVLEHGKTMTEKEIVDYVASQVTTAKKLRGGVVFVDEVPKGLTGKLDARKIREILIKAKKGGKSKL
Method in brief: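 Inhibition of purified Photinus luciferase is measured by luminescence. Substrate levels (D-luciferin, ATP) sit at their KM values. Each compound is tested in a concentration series.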

[5] = qHTS assay to identify small molecule agonists of the constitutive androstane receptor (CAR) signaling pathway - cell viability counter screen (AID 1224836); details: HepG2-CYP2B6-hCAR viability, CellTiter-Fluor, 23 h, PK11195 added to every well; series mostly up to 92.4 µM; also: nearly all actives have a fitted effect of over 45% in size; also: potency is read from the fitted curve at half-maximal effect
Method in brief: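 Compound titrations (15 concentrations) went onto HepG2-CYP2B6-hCAR cells 4 h after seeding, alongside PK11195 at a final 0.75 uM; a 23 h, 37 C/5% CO2 incubation preceded CellTiter-Fluor viability measurement.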

[6] = qHTS assay to identify small molecule antagonists of the estrogen related receptor signaling pathway with the pleiotropic PPARgamma coactivator (PGC) from Tox21 10K library - cell viability counter screen (AID 1224840; active = well fitted cell-killing curve with a large enough effect in the repeat runs, not every such curve was filed as active; also: nearly all actives have a fitted effect of over 40% in size; also: potency is read from the fitted curve at half-maximal effect); details: PGC/ERR reporter cells viability, CellTiter-Fluor, 17.5 h; series mostly up to 92.4 µM
Method in brief: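 Multiplexed viability counter screen in the PGC/ERR cell line: cells treated with DMSO-dissolved compounds for 17.5 hours at 37 C, then viability measured as CellTiter-Fluor fluorescence.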

[7] = molecular target: Thyrotropin receptor (Homo sapiens) (UniProt P16473); experiment: qHTS assay to identify small molecule agonists of the thyroid stimulating hormone receptor (TSHR) signaling pathway (AID 1224843; calls by dose curve; also: nearly all actives have a fitted effect of over 45% in size); details: TSHR-HEK293 cells, cAMP HTRF, agonist mode, 30 min; series mostly up to 92.4 µM
Sequence of Thyrotropin receptor (Homo sapiens) (P16473 whole entry, looked up): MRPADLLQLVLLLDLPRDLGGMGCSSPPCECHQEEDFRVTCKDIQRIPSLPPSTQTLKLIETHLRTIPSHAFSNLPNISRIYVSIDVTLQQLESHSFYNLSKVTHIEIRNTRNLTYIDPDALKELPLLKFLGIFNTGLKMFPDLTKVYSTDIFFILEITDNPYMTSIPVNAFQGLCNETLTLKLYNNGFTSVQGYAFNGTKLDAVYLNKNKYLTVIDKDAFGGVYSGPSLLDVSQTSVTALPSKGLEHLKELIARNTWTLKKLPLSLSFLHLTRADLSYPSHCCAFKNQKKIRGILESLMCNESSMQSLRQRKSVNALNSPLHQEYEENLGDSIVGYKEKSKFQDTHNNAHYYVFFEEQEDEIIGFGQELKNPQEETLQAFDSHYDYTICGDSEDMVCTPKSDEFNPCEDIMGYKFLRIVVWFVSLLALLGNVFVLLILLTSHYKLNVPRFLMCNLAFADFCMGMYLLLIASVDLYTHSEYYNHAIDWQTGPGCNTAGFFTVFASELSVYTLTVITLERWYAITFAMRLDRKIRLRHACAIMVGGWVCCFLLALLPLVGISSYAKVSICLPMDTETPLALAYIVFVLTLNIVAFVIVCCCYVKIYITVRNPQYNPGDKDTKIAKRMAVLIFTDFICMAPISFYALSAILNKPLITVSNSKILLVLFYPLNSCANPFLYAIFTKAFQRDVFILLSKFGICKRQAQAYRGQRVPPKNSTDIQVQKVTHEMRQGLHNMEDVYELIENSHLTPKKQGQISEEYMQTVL
Method in brief: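 A cell-based cAMP HTRF format was run in TSHR-transfected HEK293 cells, 800 per well. Treatment: 30 min, room temperature. Detection: 1 h with labelled cAMP and anti-cAMP cryptate. Concentration-response over 15 points, three replicates.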

[8] = qHTS assay to identify small molecule agonists of the retinoic acid receptor (RAR) signaling pathway (AID 1159553); details: C3RL4 RARE luciferase reporter, agonist, 6 h; series mostly up to 73.3 µM
Method in brief: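 Seed C3RL4 reporter cells at 1,000 per well and incubate overnight at 37 C. Add compounds in DMSO, incubate 6 hr. Add luciferase reagent, wait 30 min at room temperature, read luminescence.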

[9] = qHTS assay to identify small molecule antagonists of the constitutive androstane receptor (CAR) signaling pathway - cell viability counter screen (AID 1224837); details: HepG2-CYP2B6-hCAR viability, CellTiter-Fluor, 23 h, co-treated with 50 nM CITCO; series mostly up to 92.4 µM; also: nearly all actives have a fitted effect of over 45% in size; also: potency is read from the fitted curve at half-maximal effect
Method in brief: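 Viability was measured with CellTiter-Fluor in a HepG2 line carrying stably transfected hCAR and a CYP2B6-2.2kb construct. Cells were exposed for 23 hr at 37 C to 15 compound concentrations with 50 nM CITCO as agonist.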

[10] = molecular target: Nuclear receptor subfamily 1 group I member 3 (Homo sapiens) (UniProt Q14994); experiment: qHTS assay to identify small molecule antagonists of the constitutive androstane receptor (CAR) signaling pathway (AID 1224838); details: HepG2-CYP2B6-hCAR luciferase, CITCO-stimulated, 24 h; series mostly up to 92.4 µM;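 also: HepG2 cells stably expressing hCAR with CYP2B6 luciferase reporter stimulated by CITCO; nearly all actives have a fitted effect of over 40% in size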; also: potency is read from the fitted curve at half-maximal effect
Sequence of Nuclear receptor subfamily 1 group I member 3 (Homo sapiens) (Q14994 whole entry, looked up): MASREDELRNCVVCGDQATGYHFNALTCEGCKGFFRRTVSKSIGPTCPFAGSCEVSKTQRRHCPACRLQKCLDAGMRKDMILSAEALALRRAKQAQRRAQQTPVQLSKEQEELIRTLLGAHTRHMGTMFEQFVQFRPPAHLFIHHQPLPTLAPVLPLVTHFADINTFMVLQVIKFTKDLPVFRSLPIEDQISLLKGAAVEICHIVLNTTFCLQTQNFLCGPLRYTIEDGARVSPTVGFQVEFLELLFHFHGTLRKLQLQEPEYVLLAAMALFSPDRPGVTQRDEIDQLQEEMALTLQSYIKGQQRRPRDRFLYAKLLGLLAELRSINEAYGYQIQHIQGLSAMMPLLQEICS
Method in brief: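 Antagonist mode used CITCO at a final 50 nM to activate CAR in human hepatoma HepG2 cells carrying stable hCAR and a 2.2 kb CYP2B6 promoter-luciferase construct. Compounds were tested at 15 concentrations over 24 h, with luminescence as the end point.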

[11] = molecular target: Nuclear receptor subfamily 1 group I member 3 (Homo sapiens) (UniProt Q14994); experiment: qHTS assay to identify small molecule agonists of the constitutive androstane receptor (CAR) signaling pathway (AID 1224839); details: HepG2 hCAR CYP2B6-luciferase, agonist mode, 24 h; series mostly up to 92.4 µM; also: nearly all actives have a fitted effect of over 15% in size
Method in brief: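 In this screen, CAR-driven CYP2B6 promoter activity is measured by luminescence in HepG2-CYP2B6-hCAR cells after 24 h with test compounds and 0.75 uM PK11195 (final concentration).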

SMILES | Potency [1] | Potency [2] | Potency [3] | Potency [4] | Potency [5] | Potency [6] | Potency [7] | Potency [8] | Potency [9] | Potency [10] | Potency [11]
[CH3][Hg][Cl] | 6.15 µM (active) | inactive | 60.9 µM (active) | 5.62 µM (active) | 24.3 µM (active) | 38.5 µM (active) | inactive | – | – | – | –
CCN | inactive | inactive | inactive | inactive | inactive | inactive | inactive | inactive | inactive | inactive | inactive
Clc1ccc(COC(Cn2ccnc2)c2ccc(Cl)cc2Cl)cc1 (stereo unspecified) | 32.3 µM (active) and 38.7 µM (active) | 50.8 µM (active) and 48.4 µM (active) and inactive | – | inactive | – | 50.8 µM (active) and 54.3 µM (active) | inactive | – | 40.4 µM (active) and 43.1 µM (active) and 26.6 µM (active) | 54.3 µM (active) and 29.8 µM (active) | inactive
